LmPK inhibitor: LmPK (Leishmania mexicana) enzyme inhibition; 290,000 tested, 0.37% active; Q27686; Potency, µM (titrated, usually from 57.5 µM), hits mostly inhibitors; AID 1721; purified LmPK, Kinase-Glo ATP luminescence, 1 h
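ATP generated from ADP (0.1 mM) and PEP (0.5 mM) by 0.1 nM LmPK over 1 h at room temperature (pH 7.2 imidazole buffer) was detected by coupled luciferase luminescence. Values were normalized to uninhibited and no-enzyme wells.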
FBPA Giardia inh: inhibitors of Giardia lamblia fructose-1,6-bisphosphate aldolase. 290,000 tested, 0.71% active. Potency, µM (titrated, usually from 59.6 µM), actives largely listed as inhibitors. purified Giardia FBPA; also: nearly all actives have a fitted effect of over 55% in size
Target sequence (A8B2U2 whole entry, looked up): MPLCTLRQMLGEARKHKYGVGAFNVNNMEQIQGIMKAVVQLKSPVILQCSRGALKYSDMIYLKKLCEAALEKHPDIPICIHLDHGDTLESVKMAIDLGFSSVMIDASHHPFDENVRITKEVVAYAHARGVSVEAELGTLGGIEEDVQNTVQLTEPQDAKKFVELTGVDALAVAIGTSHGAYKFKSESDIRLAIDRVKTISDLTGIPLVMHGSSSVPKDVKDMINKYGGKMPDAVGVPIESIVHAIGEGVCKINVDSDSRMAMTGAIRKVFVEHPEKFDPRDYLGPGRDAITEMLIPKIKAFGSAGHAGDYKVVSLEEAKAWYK
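Giardia FBPA (40 nM reagent) was preincubated 10 min at RT with compound (up to 57.5 uM final), then substrate plus GAPDH/TPI/NAD/arsenate coupling system with diaphorase/resazurin was added; resorufin fluorescence (525/598 nm) was read after 20 min.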
Shiga inhibitor: blocks Shiga toxin action in Vero cells. Vero cells, Shiga toxin protein synthesis inhibition reporter. inhibition, % at 38.7 µM. 290,000 tested, 9.2% active; in the data active = inhibition mostly above about 28%, no sharp cut-off; inactive = mostly below about 43%
Cycloheximide cs: counter-screen for Shiga toxin inhibitors: cycloheximide protein synthesis inhibition; 300,000 tested, 12% active; max response, %; cell reporter, cycloheximide protein synthesis inhibition counterscreen; in the data active = max response mostly above about 13%, no sharp cut-off; inactive = mostly below about 14%; also: read at 38.3 µM for the half of the compounds with a filed dose
Tb PYK inh: T. brucei pyruvate kinase inhibition; AID 624173; TbPYK enzyme, Kinase-Glo Plus ATP luminescence, 45 min; Q57TT1; 410,000 tested, 0.12% active; Potency, µM (highest dose often 76.8 µM), usual class: inhibitors; also: nearly all actives have a fitted effect of over 50% in size
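Quantitative HTS: titrated library compounds versus trypanosomal pyruvate kinase in TEA buffer (pH 7.2) containing KCl, MgCl2, BSA and Tween-20. Reactions were initiated with ADP, 130 uM final. Kinase-Glo Plus luminescence was read after 45 min at RT.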
Sm TGR inh: blocks Schistosoma mansoni thioredoxin glutathione reductase; Q962Y6; purified TGR, DTNB reduction, TNB absorbance 405 nm; Potency, µM (series often up to 114 µM), actives largely listed as inhibitors; 360,000 tested, 3% active; AID 485364; also: nearly all actives have a fitted effect of over 60% in size
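TGR 20 nM + NADPH 100 uM (dispensed conc.), cpd preinc 15 min RT; start with NADPH (500 uM addition) then DTNB (15 mM addition). Kinetic TNB absorbance, 405 nm filter. Four-parameter Hill fit across titration.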
Each line names hits and unclear results; the compound was inactive in the other large screens. The sample as a whole holds a higher share of hits than the screen did. Unless noted, calls follow the shape of the dose curve; as a rule, active = well fitted curve in the direction sought with a large enough effect; inconclusive = small, poorly fitted or top-dose-only effect, or another doubt; inactive = no such curve, though single readings can be large; an effect the other way counts as inactive or inconclusive.

C[C@H](CO)N1C[C@H](C)[C@H](CN(C)S(=O)(=O)c2cccs2)Oc2ncc(-c3cc4ccccc4o3)cc2C1=O	none (no result: LmPK inhibitor, FBPA Giardia inh, Shiga inhibitor, Cycloheximide cs, Sm TGR inh)
NS(=O)(=O)c1ccc(-c2ccc(C=C3C(=O)NC(=S)NC3=O)o2)cc1	FBPA Giardia inh inconclusive, Sm TGR inh 2.2µM (no result: Tb PYK inh)
CCOc1ccc2oc(C(=O)N(C)CCc3ccc(OC)c(OC)c3)c(C)c2c1	none (no result: LmPK inhibitor, FBPA Giardia inh, Shiga inhibitor, Cycloheximide cs)
O=C(NCC1CCOCC1)C1CCC(=O)N(Cc2cccc(C(F)(F)F)c2)C1 (stereo unspecified)	none (no result: FBPA Giardia inh)
O=C(CC1C(=O)NCCN1Cc1cccc(F)c1)NC1CCC1 (stereo unspecified)	Sm TGR inh inconclusive
Cc1ccc(S(=O)(=O)c2cn(C)c3cc(N4CCOCC4)c(F)cc3c2=O)c(C)c1	none (no result: LmPK inhibitor, FBPA Giardia inh, Shiga inhibitor, Cycloheximide cs)
O=C(O)c1cc(-c2ccco2)nc2cc3ccccc3cc12	FBPA Giardia inh inconclusive, Sm TGR inh 2.24µM
CCc1ccc(C(=O)CSc2nc3ccccc3c(=O)[nH]2)cc1	Cycloheximide cs 13.8
Cc1[nH]c2ccccc2c1NC(=O)CN1CCN(c2cccc(C(F)(F)F)c2)CC1	none
O=C(NC(=S)Nc1ccccc1N1CCCCC1)c1ccco1	none
O=C(CNC(=O)c1ccccc1)N/N=C/C=C/c1ccccc1	none
CC(C)(C)c1ccc(C(=O)NCC(=O)NCC(C)(C)N2CCOCC2)cc1	none (no result: LmPK inhibitor, FBPA Giardia inh, Shiga inhibitor, Cycloheximide cs)
CCn1c(O)c(/C=N/NC(=O)c2ccccc2)c(=O)n(CC)c1=S	Shiga inhibitor 51.9, Cycloheximide cs 47.2, Sm TGR inh inconclusive
CCOc1ccc(C(=O)NC(C)CCc2ccccc2)cc1 (stereo unspecified)	Shiga inhibitor 29, Cycloheximide cs 28
O=C(Nc1cccc(Cl)c1)c1cc(-c2ccco2)on1	Shiga inhibitor 56, Cycloheximide cs 31
CC(C)COCC1CC2(CC(C)(c3csc(N)n3)OC2=O)C(=O)O1 (stereo unspecified)	Sm TGR inh inconclusive
Cc1cc(OCC(=O)Nc2ccc3c(c2)OCCO3)cc(C)c1Cl	none
CCCCn1cnc2cc(NCc3cccc(OC)c3O)ccc21	Shiga inhibitor 103, Cycloheximide cs 19
CCCCc1ccc(-n2c(Cc3cccs3)n[nH]c2=S)cc1	Tb PYK inh 7.9µM
COc1cccc2oc(-c3ccco3)cc(=O)c12	Cycloheximide cs 30, Sm TGR inh 7.9µM
COc1ccc(C2CC(c3ccc(OC)c(OC)c3)=NN2C(=O)c2ccccc2)cc1 (stereo unspecified)	none
CCn1ccnc1CN(C)C(=O)c1cc(COc2ccc(OC)c3ccccc23)on1	FBPA Giardia inh inconclusive, Cycloheximide cs 8.3
C/C(=N\NC(=O)c1ccc(Cl)c(Cl)c1)c1cccc(NC(=O)C(C)C)c1	none
CCN(CC)c1ccc(NC(=O)C(Cc2ccccc2)NS(=O)(=O)c2ccc(Br)s2)c(C)c1 (stereo unspecified)	none (no result: LmPK inhibitor, FBPA Giardia inh, Shiga inhibitor, Cycloheximide cs)
O=C(CSc1ncccn1)NCc1ccc(F)cc1	none
COc1cc(OC)c(NC(=O)c2csc(C)c2)cc1Cl	none
CCN(CC)c1ccc(/C=N/Nc2cccc(C)c2)c(O)c1	FBPA Giardia inh inconclusive, Sm TGR inh 10µM
CC1CCC/C(=N\Nc2ccc(Cl)c(C(=O)O)c2)C1 (stereo unspecified)	Shiga inhibitor 60, Cycloheximide cs 165
O=C(Nc1nnc(SCc2ccc(F)cc2)s1)c1cccnc1Cl	Cycloheximide cs 18
CSc1nnc(SCC(=O)N(C)c2c(N)n(Cc3ccccc3)c(=O)[nH]c2=O)s1	none (no result: LmPK inhibitor, FBPA Giardia inh, Shiga inhibitor, Cycloheximide cs)
Cc1ccccc1OCC(=O)OCc1cc(=O)n2nc(C3CC3)sc2n1	none (no result: LmPK inhibitor, FBPA Giardia inh, Shiga inhibitor, Cycloheximide cs)
CC(=O)c1sc(NC(=O)c2ccc(Cn3cc(Br)cn3)o2)nc1C	FBPA Giardia inh inconclusive, Sm TGR inh 50µM
Cc1c(Cl)cccc1NC(=O)Nc1nnc(N(C)C2CCCCC2)s1	none (no result: LmPK inhibitor, FBPA Giardia inh, Shiga inhibitor, Cycloheximide cs)
N#Cc1ccc(/C=C(\C(=O)C(=O)O)c2ccc3ccccc3n2)cc1	Shiga inhibitor 73.5, Cycloheximide cs 56.9
CCC(C)N(C(=O)CSc1nnc(-c2ccco2)n1C)C1CCS(=O)(=O)C1 (stereo unspecified)	none (no result: LmPK inhibitor, FBPA Giardia inh, Shiga inhibitor, Cycloheximide cs)
C=CCN1C(=O)/C(=C\c2ccco2)C(C(=O)OC)=C1C	Sm TGR inh 40µM
COc1ccc(-c2cc(C(=O)Nc3ccc(C(N)=O)cc3)c3ccccc3n2)cc1OC	Cycloheximide cs 13.9
COCCNC(=O)C1(C)CCCN(Cc2cc(-c3ccccc3)n(C)n2)C1 (stereo unspecified)	none (no result: LmPK inhibitor, FBPA Giardia inh, Shiga inhibitor, Cycloheximide cs, Sm TGR inh)
CSCC[C@@H]1NC(=O)[C@@H](NC(=O)[C@H](CCCNC(=N)N)NC(=O)[C@H](CC(C)C)NC(=O)[C@H](CCSC)NC(=O)[C@H](CC(=O)O)NC(=O)[C@H](Cc2ccccc2)NC(=O)[C@@H](N)CC(=O)O)CSSC[C@@H](C(=O)N[C@@H](Cc2c[nH]c3ccccc23)C(=O)N[C@@H](CCC(N)=O)C(=O)N[C@@H](Cc2ccc(O)cc2)C(=O)O)NC(=O)[C@@H]2CCCN2C(=O)[C@H](CCCNC(=N)N)NC(=O)[C@H](Cc2ccccc2)NC(=O)[C@H](C(C)C)NC(=O)[C@H](CCCNC(=N)N)NC(=O)CNC(=O)[C@H](CC(C)C)NC1=O	none (no result: LmPK inhibitor, Tb PYK inh, Sm TGR inh)

High-throughput results deposited in PubChem by National Center for Advancing Translational Sciences (NCATS).
